Laboratory results taken from PubChem BioAssay AID1159580 (chemical genetic matrix, 2015).
Several values for one entry are separate records, joined by “and”; a condition that tells them apart may be missing. Equal entries are not always repeated. Among all 5,500 compounds or so, about 2,000 (36%) were called active. Roughly 18% stayed inconclusive and do not appear here. Rule as the data show it: active = normalized growth mostly below about 0.91 (no sharp cut-off); inconclusive = no clear call, values can overlap the other calls; inactive = mostly above about 0.92. The list shows a part of the results.

Experiment: chemical genetic growth profiling, strain panel (AID 1159580);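 also: tested at 20 µM; growth read once vehicle control cultures reached saturation at 30 °C; 1 = growth at the plate median or of vehicle wells; lower values mean less growth of the strain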
Details: S. cerevisiae deletion strains, growth OD

Measured: normalized growth

CC(=O)O[C@H]1C[C@@H](OC(C)=O)C(C)(C)C2CC(=O)[C@]3(C)C(CC[C@@]4(C)[C@H](c5ccoc5)OC(=O)[C@H]5O[C@]543)[C@]21C (some centres not stated)
inactive: locus YAL021C, strain ccr4, stronger effect = lower value 0.973 | locus YAL026C, strain drs2, stronger effect = lower value 0.982 | locus YAL030W, strain snc1, stronger effect = lower value 0.989 | locus YBL061C, strain skt5, stronger effect = lower value 0.993 | locus YBR009C, strain hhf1, stronger effect = lower value 0.99 | locus YBR021W, strain FUR4, stronger effect = lower value 0.984 | locus YBR023C, strain chs3, stronger effect = lower value 1.01 | locus YBR171W, strain sec66, stronger effect = lower value 0.999 | locus YBR229C, strain ROT2, stronger effect = lower value 0.999 | locus YBR231C, strain swc5, stronger effect = lower value 1.01 | locus YBR279W, strain paf1, stronger effect = lower value 0.969 | locus YCL011C, strain gbp2, stronger effect = lower value 0.998 | locus YCL016C, strain dcc1, stronger effect = lower value 0.997 | locus YCL029C, strain bik1, stronger effect = lower value 1.01 | locus YCL061C, strain MRC1, stronger effect = lower value 0.99 | locus YCL069W, strain vba3, stronger effect = lower value 0.99 | locus YCR088W, strain abp1, stronger effect = lower value 0.988 | locus YDL005C, strain med2, stronger effect = lower value 0.985 | locus YDL035C, strain GPR1, stronger effect = lower value 0.982 | locus YDL040C, strain nat1, stronger effect = lower value 0.999 | locus YDL074C, strain BRE1, stronger effect = lower value 0.981 | locus YDL101C, strain DUN1, stronger effect = lower value 1.02 | locus YDL185W, strain tfp1, stronger effect = lower value 0.998 | locus YDL192W, strain arf1, stronger effect = lower value 1 | locus YDR001C, strain nth1, stronger effect = lower value 0.976 | locus YDR069C, strain doa4, stronger effect = lower value 0.989 | locus YDR101C, strain arx1, stronger effect = lower value 0.997 | locus YDR137W, strain rgp1, stronger effect = lower value 0.974 | locus YDR159W, strain sac3, stronger effect = lower value 0.973 | locus YDR162C, strain NBP2, stronger effect = lower value 1 | locus YDR195W, strain ref2 0.94 | locus YDR297W, strain sur2, stronger effect = lower value 0.988 | locus YDR318W, strain mcm21, stronger effect = lower value 1.01 | locus YDR334W, strain swr1, stronger effect = lower value 0.983 | locus YDR335W, strain msn5, stronger effect = lower value 0.98 | locus YDR388W, stronger effect = lower value 1.01 | locus YDR392W, strain spt3, stronger effect = lower value 0.997 | locus YDR502C, strain sam2, stronger effect = lower value 1.03 | locus YEL003W, strain gim4, stronger effect = lower value 0.991 | locus YEL037C, strain rad23, stronger effect = lower value 0.988 | locus YEL061C, strain CIN8 (second series), stronger effect = lower value 0.994 | locus YER015W, strain faa2, stronger effect = lower value 0.994 | locus YER016W, strain bim1, stronger effect = lower value 0.991 | locus YER110C, stronger effect = lower value 1.02 | locus YER111C, strain swi4, stronger effect = lower value 1 | locus YER155C, strain BEM2 (second series), stronger effect = lower value 0.992 | locus YER155C, strain BEM2, stronger effect = lower value 1.01 | locus YER167W, strain BCK2, stronger effect = lower value 0.997 | locus YFR010W, strain ubp6, stronger effect = lower value 0.981 | locus YGL078C, strain dbp3, stronger effect = lower value 1.03 | locus YGL086W, strain mad1, stronger effect = lower value 1.01 | locus YGL167C, strain pmr1, stronger effect = lower value 0.997 | locus YGL173C, strain kem1, stronger effect = lower value 0.99 | locus YGL227W, strain vid30, stronger effect = lower value 0.993 | locus YGL240W, strain doc1, stronger effect = lower value 1.01 | locus YGL248W, strain PDE1, stronger effect = lower value 1 | locus YGL253W, strain hxk2, stronger effect = lower value 0.988 | locus YGR078C, strain PAC10, stronger effect = lower value 1.02 | locus YGR135W, strain pre9, stronger effect = lower value 1.06 | locus YGR252W, strain gcn5, stronger effect = lower value 0.994 | locus YHR013C, strain ard1, stronger effect = lower value 0.998 | locus YHR027C, strain rpn1, stronger effect = lower value 0.994 | locus YHR030C, strain SLT2, stronger effect = lower value 0.969 | locus YHR079C, strain IRE1 (second series), stronger effect = lower value 1.02 | locus YHR079C, strain IRE1, stronger effect = lower value 0.966 | locus YHR094C, strain hxt1, stronger effect = lower value 1.02 | locus YHR129C, strain ARP1, stronger effect = lower value 1.01 | locus YHR142W, strain chs7, stronger effect = lower value 1.01 | locus YHR200W, strain rpn10, stronger effect = lower value 1.02 | locus YIL066C, strain RNR3, stronger effect = lower value 0.998 | locus YIL073C, strain SPO22, stronger effect = lower value 1.32 | locus YIL125W, strain kgd1, stronger effect = lower value 1.01 | locus YIR030C, strain dcg1, stronger effect = lower value 1.01 | locus YJL092W, strain hpr5, stronger effect = lower value 0.994 | locus YJL095W, strain BCK1 (second series), stronger effect = lower value 0.996 | locus YJL095W, strain BCK1, stronger effect = lower value 1.04 and 0.973 | locus YJL115W, strain asf1, stronger effect = lower value 0.973 | locus YJL129C, strain trk1, stronger effect = lower value 0.991 | locus YJL134W, strain LCB3, stronger effect = lower value 1 | locus YJL154C, strain vps35, stronger effect = lower value 0.986 | locus YJL164C, strain tpk1, stronger effect = lower value 0.994 | locus YJL166W, strain qcr8, stronger effect = lower value 0.993 | locus YJL168C, strain set2, stronger effect = lower value 1.01 | locus YJL187C, strain SWE1 (second series), stronger effect = lower value 1.02 | locus YJL187C, strain SWE1, stronger effect = lower value 0.988 | locus YJR043C, strain POL32, stronger effect = lower value 0.958 | locus YJR066W, strain TOR1, stronger effect = lower value 0.915
